In the supplement of paper PMC10849652:
About 7,900 targets were measured; listed, in parts, are those with a hit and a random draw of the rest. About 0.6% of all pairs of compound and target were hits.

Legend:
Assay in all cases: log2 fold change, soluble protein after heating vs DMSO (PISA); higher = thermal stabilisation; K562 cells, 10 uM, 30 min; active = over 0.2 and 3.5 SD of the protein, either way, in both replicates (recomputed)
[1] = compound: CN1CCN(c2nc(C3=C(c4c[nH]c5ccccc45)C(=O)NC3=O)c3ccccc3n2)CC1 [sotrastaurin]
In short: (§1)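 Values are thermal stability changes relative to control samples and are taken from duplicates. They are stated as log2 fold changes. Before quantification by TMTpro 16plex LC-MS/MS with equalised channel sums, K562 cells at 2×10^6 cells/mL were treated with 10 μM compound for 30 min, heated in aliquots for 3 min across 48°C-58°C, pooled, extracted in PBS with 0.5% NP-40 at 4°C, and centrifuged at 21,000xg for 90 min to give the soluble supernatant.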

[2] = compound: CNC(=O)C1=CC=CC=C1NC2=NC(=NC=C2Cl)NC3=C(C=C(C=C3)N4CCOCC4)OC
In short: as §1

[3] = compound: CNCc1ccc(-c2[nH]c3cc(F)cc4c3c2CCNC4=O)cc1 [rucaparib]
In short: as §1

[4] = compound: COC(=O)N[C@@H](C)CNc1nccc(-c2cn(C(C)C)nc2-c2cc(Cl)cc(NS(C)(=O)=O)c2F)n1 [encorafenib]
In short: as §1

[5] = compound: CN1CCN(CCOc2cc(OC3CCOCC3)c3c(Nc4c(Cl)ccc5c4OCO5)ncnc3c2)CC1 [saracatinib]
In short: as §1

[6] = compound: CN1CCc2c(c3ccccc3n2Cc2ccc(C(=O)NO)cc2)C1 [Tubastatin A]
In short: as §1

[7] = compound: CNC(=O)c1ccc(Nc2ncc(C(F)(F)F)c(NCc3nccnc3N(C)S(C)(=O)=O)n2)cc1 [defactinib]
In short: as §1

[8] = compound: CNc1nc(-c2ccc3c(N)n[nH]c3c2)cc(N2C[C@@H](C(=O)NC3CCCCC3)CC[C@H]2C)n1
In short: as §1

[9] = compound: COC(=O)[C@H](CCSC)NC(=O)C1=C(C=C(C=C1)NC[C@H](CS)N)C2=CC=CC=C2
In short: as §1

[10] = compound: CN1CC[C@H](c2c(O)cc(O)c3c(=O)cc(-c4ccccc4Cl)oc23)[C@H](O)C1 [alvocidib]
In short: as §1

Chain of UniProt P18887 (P18887 whole entry, looked up): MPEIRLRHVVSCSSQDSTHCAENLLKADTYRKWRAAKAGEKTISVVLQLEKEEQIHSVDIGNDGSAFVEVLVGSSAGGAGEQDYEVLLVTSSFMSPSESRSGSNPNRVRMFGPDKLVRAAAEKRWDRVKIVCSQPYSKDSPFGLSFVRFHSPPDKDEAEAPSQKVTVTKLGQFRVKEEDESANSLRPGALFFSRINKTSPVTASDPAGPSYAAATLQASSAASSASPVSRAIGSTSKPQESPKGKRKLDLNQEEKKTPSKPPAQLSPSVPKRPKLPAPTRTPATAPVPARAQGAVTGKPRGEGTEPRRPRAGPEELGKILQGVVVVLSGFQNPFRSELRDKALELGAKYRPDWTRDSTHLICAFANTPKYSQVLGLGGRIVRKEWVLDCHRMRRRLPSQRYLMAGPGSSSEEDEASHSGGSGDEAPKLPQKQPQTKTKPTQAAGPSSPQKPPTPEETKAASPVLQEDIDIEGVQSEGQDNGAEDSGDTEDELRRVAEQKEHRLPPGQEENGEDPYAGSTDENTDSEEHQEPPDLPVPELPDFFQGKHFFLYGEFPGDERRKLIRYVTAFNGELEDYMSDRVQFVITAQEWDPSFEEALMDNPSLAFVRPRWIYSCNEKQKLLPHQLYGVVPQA
Chain of UniProt O60784 (O60784 whole entry, looked up): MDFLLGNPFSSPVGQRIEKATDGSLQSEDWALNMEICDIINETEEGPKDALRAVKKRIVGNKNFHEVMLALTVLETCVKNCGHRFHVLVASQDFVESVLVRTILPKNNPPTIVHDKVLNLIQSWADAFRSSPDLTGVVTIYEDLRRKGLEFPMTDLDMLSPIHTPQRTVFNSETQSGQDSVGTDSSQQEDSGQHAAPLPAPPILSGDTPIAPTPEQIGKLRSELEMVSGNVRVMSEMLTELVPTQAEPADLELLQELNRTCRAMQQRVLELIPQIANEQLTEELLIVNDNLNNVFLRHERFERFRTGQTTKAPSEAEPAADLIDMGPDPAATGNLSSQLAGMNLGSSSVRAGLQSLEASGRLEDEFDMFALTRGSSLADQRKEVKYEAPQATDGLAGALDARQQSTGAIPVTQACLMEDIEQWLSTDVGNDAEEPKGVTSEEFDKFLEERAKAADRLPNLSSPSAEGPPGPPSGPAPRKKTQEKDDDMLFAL
Chain of UniProt Q7Z7N9 (Q7Z7N9 whole entry, looked up): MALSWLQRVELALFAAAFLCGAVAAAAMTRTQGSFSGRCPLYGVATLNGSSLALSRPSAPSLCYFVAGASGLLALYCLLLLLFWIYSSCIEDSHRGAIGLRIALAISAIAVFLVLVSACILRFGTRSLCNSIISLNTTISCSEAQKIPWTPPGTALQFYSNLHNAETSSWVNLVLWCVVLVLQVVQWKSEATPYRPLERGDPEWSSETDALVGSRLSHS
Chain of UniProt Q9NVA4 (Q9NVA4 whole entry, looked up): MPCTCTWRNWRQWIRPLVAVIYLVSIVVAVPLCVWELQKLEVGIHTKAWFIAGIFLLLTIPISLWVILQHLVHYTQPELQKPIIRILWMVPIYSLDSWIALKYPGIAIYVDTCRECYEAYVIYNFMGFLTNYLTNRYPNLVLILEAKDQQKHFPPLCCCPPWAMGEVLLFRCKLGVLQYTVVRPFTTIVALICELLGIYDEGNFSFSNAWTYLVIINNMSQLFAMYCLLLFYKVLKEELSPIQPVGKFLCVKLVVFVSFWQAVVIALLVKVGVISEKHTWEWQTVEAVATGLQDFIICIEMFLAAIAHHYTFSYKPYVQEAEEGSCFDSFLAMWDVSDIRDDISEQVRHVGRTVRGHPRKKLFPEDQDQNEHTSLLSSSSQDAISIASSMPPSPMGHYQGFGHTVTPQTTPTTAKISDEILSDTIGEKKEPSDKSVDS
Chain of UniProt Q5VZI3 (Q5VZI3 whole entry, looked up): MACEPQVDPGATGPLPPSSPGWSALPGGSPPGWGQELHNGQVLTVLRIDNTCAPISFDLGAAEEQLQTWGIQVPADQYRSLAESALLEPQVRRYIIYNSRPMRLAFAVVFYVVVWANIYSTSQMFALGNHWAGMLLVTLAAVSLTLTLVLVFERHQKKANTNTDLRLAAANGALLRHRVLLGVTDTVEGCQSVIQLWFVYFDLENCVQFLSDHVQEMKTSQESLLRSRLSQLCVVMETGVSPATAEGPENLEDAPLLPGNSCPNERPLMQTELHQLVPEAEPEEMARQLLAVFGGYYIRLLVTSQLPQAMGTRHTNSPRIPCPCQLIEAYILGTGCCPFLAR
Chain of UniProt Q96ET8 (Q96ET8 whole entry, looked up): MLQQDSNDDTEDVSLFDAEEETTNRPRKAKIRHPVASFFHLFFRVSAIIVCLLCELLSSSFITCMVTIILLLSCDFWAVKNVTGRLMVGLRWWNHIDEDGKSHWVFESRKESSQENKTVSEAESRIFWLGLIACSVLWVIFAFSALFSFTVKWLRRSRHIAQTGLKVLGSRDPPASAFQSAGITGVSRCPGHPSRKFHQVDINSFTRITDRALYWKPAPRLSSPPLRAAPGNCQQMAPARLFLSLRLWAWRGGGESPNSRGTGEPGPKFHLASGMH
Chain of UniProt Q9Y5K5 (Q9Y5K5 whole entry, looked up): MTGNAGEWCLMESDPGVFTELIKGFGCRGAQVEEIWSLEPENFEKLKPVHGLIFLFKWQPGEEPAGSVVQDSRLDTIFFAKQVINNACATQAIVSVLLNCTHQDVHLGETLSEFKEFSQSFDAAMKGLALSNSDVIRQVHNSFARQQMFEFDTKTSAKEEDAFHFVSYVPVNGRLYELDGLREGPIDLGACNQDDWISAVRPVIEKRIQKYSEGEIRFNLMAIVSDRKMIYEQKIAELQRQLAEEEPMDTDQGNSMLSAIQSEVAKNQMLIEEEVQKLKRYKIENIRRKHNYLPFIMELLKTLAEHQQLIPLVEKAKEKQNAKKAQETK
Chain of UniProt Q86UV5 (Q86UV5 whole entry, looked up): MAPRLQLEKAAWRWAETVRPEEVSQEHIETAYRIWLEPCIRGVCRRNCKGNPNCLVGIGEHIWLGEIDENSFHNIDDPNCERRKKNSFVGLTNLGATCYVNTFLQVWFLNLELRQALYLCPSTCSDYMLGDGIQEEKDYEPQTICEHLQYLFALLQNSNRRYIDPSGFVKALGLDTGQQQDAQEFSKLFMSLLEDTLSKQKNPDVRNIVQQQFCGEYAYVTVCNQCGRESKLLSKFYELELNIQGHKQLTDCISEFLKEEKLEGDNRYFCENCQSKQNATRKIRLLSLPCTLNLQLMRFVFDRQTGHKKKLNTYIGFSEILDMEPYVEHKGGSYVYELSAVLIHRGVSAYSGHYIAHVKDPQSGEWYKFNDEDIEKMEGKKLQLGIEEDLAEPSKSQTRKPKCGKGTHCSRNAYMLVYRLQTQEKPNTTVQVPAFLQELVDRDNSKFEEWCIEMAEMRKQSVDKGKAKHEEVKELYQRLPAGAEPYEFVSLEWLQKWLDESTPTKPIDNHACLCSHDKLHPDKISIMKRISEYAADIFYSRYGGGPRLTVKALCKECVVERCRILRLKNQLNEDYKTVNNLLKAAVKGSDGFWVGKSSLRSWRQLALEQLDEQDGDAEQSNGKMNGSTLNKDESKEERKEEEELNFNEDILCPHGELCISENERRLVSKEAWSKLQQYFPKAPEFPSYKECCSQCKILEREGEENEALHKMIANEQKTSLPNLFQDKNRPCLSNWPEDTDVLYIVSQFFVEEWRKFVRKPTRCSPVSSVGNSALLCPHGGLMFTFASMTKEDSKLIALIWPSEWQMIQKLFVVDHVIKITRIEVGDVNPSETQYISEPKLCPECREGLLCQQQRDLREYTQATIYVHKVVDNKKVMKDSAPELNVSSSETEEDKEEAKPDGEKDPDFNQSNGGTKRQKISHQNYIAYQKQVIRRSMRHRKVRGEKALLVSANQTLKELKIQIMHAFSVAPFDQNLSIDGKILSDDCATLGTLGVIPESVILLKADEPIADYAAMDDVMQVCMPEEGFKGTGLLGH
Chain of UniProt Q9NQ34 (Q9NQ34 whole entry, looked up): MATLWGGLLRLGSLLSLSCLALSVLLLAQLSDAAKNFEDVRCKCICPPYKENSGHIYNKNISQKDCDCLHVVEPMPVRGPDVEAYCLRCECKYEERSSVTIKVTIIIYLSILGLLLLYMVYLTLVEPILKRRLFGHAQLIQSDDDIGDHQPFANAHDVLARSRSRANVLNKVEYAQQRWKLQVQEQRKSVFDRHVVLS
Chain of UniProt Q629K1 (Q629K1 whole entry, looked up): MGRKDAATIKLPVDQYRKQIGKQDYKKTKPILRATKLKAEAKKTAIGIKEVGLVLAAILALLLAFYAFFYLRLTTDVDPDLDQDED
Chain of UniProt Q86TN4 (Q86TN4 whole entry, looked up): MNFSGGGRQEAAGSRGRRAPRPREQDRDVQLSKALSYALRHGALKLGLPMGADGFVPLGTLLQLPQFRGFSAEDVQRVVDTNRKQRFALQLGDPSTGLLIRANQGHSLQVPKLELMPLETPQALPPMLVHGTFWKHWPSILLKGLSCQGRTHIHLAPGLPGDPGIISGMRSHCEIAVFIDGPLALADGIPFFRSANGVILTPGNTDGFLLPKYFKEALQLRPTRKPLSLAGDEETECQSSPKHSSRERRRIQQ
Chain of UniProt Q8NE00 (Q8NE00 whole entry, looked up): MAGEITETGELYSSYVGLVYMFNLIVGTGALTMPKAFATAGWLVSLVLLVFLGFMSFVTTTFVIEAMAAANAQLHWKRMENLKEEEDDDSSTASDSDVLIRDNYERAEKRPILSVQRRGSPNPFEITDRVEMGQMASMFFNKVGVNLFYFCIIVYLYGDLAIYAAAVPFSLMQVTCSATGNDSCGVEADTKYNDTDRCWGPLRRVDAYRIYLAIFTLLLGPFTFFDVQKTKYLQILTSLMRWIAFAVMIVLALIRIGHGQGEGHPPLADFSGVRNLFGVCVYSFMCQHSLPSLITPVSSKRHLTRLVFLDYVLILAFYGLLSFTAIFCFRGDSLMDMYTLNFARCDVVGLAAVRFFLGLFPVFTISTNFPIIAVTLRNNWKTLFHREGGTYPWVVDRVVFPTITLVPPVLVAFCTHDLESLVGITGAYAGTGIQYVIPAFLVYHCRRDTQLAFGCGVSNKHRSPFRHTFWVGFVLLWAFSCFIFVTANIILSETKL

Row | Target | log2 fold change [1] | log2 fold change [2] | log2 fold change [3] | log2 fold change [4] | log2 fold change [5] | log2 fold change [6] | log2 fold change [7] | log2 fold change [8] | log2 fold change [9] | log2 fold change [10]
1 | TRPT1 isoform 4 (UniProt Q86TN4) | -0.208 (inactive) | -0.069 (inactive) | 0.101 (inactive) | 0.036 (inactive) |  |  |  |  |  | 
2 | TMEM41A (UniProt Q96HV5) | -0.057 (inactive) | 0.008 (inactive) | -0.009 (inactive) | 0.025 (inactive) | 0.03 (inactive) | -0.068 (inactive) | 0.003 (inactive) | -0.011 (inactive) | -0.012 (inactive) | 
3 | TMEM184C (UniProt Q9NVA4) | 0.139 (inactive) |  | 0.028 (inactive) | 0.051 (inactive) | 0.022 (inactive) | 0.022 (inactive) | -0.049 (inactive) | -0.182 (inactive) | 0.118 (inactive) | -0.123 (inactive)
4 | U2AF1L5 (UniProt P0DN76) |  | 0.084 (inactive) | 0.236 (inactive) | 0.23 (inactive) | -0.013 (inactive) | 0.072 (inactive) | -0.409 (inactive) | -0.023 (inactive) | 0.107 (inactive) | 
5 | WDR4 isoform 3 (UniProt P57081) | 0.098 (inactive) |  |  |  |  |  |  |  |  | 
6 | TOM1L2 (UniProt Q6ZVM7) | -0.091 (inactive) | -0.102 (inactive) |  |  | -0.02 (inactive) |  | -0.072 (inactive) | -0.05 (inactive) | 0.058 (inactive) | -0.357 (active)
7 | WDR46, A0A0G2JJL1 | 0.052 (inactive) | 0.007 (inactive) | 0.293 (inactive) | 0.044 (inactive) | 0.065 (inactive) | -0.095 (inactive) | 0.408 (inactive) | 0.119 (inactive) | -0.138 (inactive) | 
8 | WARS1 (UniProt G3V3P2) | 0.336 (inactive) |  |  |  |  |  |  |  |  | 
9 | TMEM179B (UniProt Q7Z7N9) | 0.151 (inactive) | 0.044 (inactive) | 0.026 (inactive) | -0.015 (inactive) |  | 0.036 (inactive) |  |  |  | 0.097 (inactive)
10 | UTP20 (UniProt O75691) |  | -0.051 (inactive) |  |  |  | -0.028 (inactive) |  |  |  | 
11 | USP48 (UniProt Q86UV5) | -0.123 (inactive) | -0.045 (inactive) | -0.102 (inactive) | 0.318 (inactive) |  |  |  |  |  | 
12 | WARS1 (UniProt G3V227) |  |  |  |  | 0.003 (inactive) | -0.053 (inactive) | -0.001 (inactive) | 0.021 (inactive) | 0.3 (inactive) | -0.065 (inactive)
13 | TMEM9B (UniProt Q9NQ34) | 0.019 (inactive) | -0.029 (inactive) | -0.02 (inactive) | 0.063 (inactive) |  | -0.033 (inactive) | -0.029 (inactive) |  | -0.001 (inactive) | 0.075 (inactive)
14 | TOM1 (UniProt O60784) | -0.033 (inactive) | -0.113 (inactive) |  |  |  | 0.002 (inactive) |  |  |  | 
15 | UCHL5 isoform 3 (UniProt Q9Y5K5) | -0.292 (inactive) | 0.136 (inactive) | -0.08 (inactive) | 0.241 (inactive) |  | -0.035 (inactive) | 0.03 (inactive) |  | -0.254 (inactive) | -0.156 (inactive)
16 | WARS1 (UniProt G3V277) | 0.021 (inactive) | -0.052 (inactive) |  |  |  | 0.005 (inactive) | 0 (inactive) |  | 0.14 (inactive) | 
17 | UBAP2L (UniProt F8W726) |  | -0.05 (inactive) | -0.006 (inactive) | -0.021 (inactive) |  | -0.039 (inactive) |  |  |  | 
18 | TSC2 (UniProt P49815) | -0.085 (inactive) | -0.603 (inactive) | -0.097 (inactive) | 0.042 (inactive) |  | 0.437 (inactive) |  |  |  | -0.134 (inactive)
19 | TTC33 (UniProt Q6PID6) | 0.009 (inactive) | 0.012 (inactive) | -0.008 (inactive) | -0.014 (inactive) | -0.103 (inactive) |  | 0.013 (inactive) | -0.152 (inactive) | 0.054 (inactive) | 0.041 (inactive)

Row | Target | log2 fold change [1] | log2 fold change [2] | log2 fold change [3] | log2 fold change [4] | log2 fold change [5] | log2 fold change [6] | log2 fold change [7] | log2 fold change [8] | log2 fold change [9] | log2 fold change [10]
20 | TUBA4A (UniProt C9JJQ8) | -0.084 (inactive) |  | 0.186 (inactive) | 0.078 (inactive) | -0.148 (inactive) | 0.147 (inactive) | -0.215 (inactive) | 0.131 (inactive) | -0.055 (inactive) | -0.191 (inactive)
21 | VWA3B isoform 6 (UniProt Q502W6) |  | 0.017 (inactive) | -0.448 (inactive) | 0.095 (inactive) | 0.042 (inactive) | -0.018 (inactive) | 0.039 (inactive) | -0.076 (inactive) | -0.04 (inactive) | 0.079 (inactive)
22 | TRIM4 (UniProt Q9C037) | 0.024 (inactive) | 0.439 (active) | 0.031 (inactive) | 0.04 (inactive) |  | 0.097 (inactive) | -0.029 (inactive) |  | -0.108 (inactive) | -0.029 (inactive)
23 | TRABD (UniProt Q9H4I3) | 0.003 (inactive) | 0.131 (inactive) | 0.073 (inactive) | -0.01 (inactive) |  | 0.06 (inactive) | -0.096 (inactive) |  | -0.033 (inactive) | -0.151 (inactive)
24 | TMEM104 (UniProt Q8NE00) |  | -0.007 (inactive) | 0.06 (inactive) | 0.056 (inactive) | -0.024 (inactive) |  |  | -0.122 (inactive) |  | -0.013 (inactive)
25 | UBXN8 (UniProt O00124) | 0.027 (inactive) |  | -0.568 (active) | 0.094 (inactive) | -0.054 (inactive) | -0.144 (inactive) | 0.065 (inactive) | -0.112 (inactive) | -0.095 (inactive) | 0.102 (inactive)
26 | TVP23C (UniProt Q96ET8) |  | 0.042 (inactive) | -0.205 (inactive) | 0.129 (inactive) | 0.025 (inactive) | 0 (inactive) | 0.039 (inactive) | 0.015 (inactive) | 0.067 (inactive) | -0.135 (inactive)
27 | TRIQK (UniProt Q629K1) | -0.112 (inactive) |  |  |  | -0.014 (inactive) | -0.094 (inactive) |  | -0.045 (inactive) |  | 0.011 (inactive)
28 | TMEM268 isoform 3 (UniProt Q5VZI3) | -0.103 (inactive) | -0.017 (inactive) | -0.021 (inactive) | -0.19 (inactive) | 0.033 (inactive) | 0.131 (inactive) |  | 0.046 (inactive) |  | 0.069 (inactive)
29 | TTC26 |  |  |  |  |  | -0.033 (inactive) | 0.265 (inactive) |  | 0.144 (inactive) | 
30 | WARS1 (UniProt G3V5U1) | 0.315 (inactive) |  | 0.228 (inactive) | -0.451 (inactive) |  |  |  |  |  | 
31 | TXNRD1 isoform 7 (UniProt Q16881) | 0.019 (inactive) | -0.364 (inactive) | 0.263 (inactive) | -0.085 (inactive) | -0.202 (inactive) |  | -0.194 (inactive) | 0.065 (inactive) | 0.062 (inactive) | 
32 | UBA52 (UniProt P62987) | -0.029 (inactive) | -0.008 (inactive) | 0.421 (inactive) | 0.152 (inactive) |  | -0.004 (inactive) | 0.221 (inactive) |  | 0.08 (inactive) | 0.339 (inactive)
33 | XAB2 (UniProt Q9HCS7) |  |  |  |  | 0.052 (inactive) |  |  | 0.073 (inactive) |  | 
34 | VDAC1 (UniProt C9JI87) | 0.034 (inactive) | -0.135 (inactive) | -0.247 (inactive) | -0.087 (inactive) | -0.027 (inactive) |  |  | -0.189 (inactive) |  | 0.201 (inactive)
35 | XRCC1 (UniProt P18887) | -0.264 (inactive) | 0.05 (inactive) |  |  | 0.008 (inactive) | 0.055 (inactive) |  | 0.148 (inactive) |  | -0.029 (inactive)
36 | WDR75 (UniProt Q8IWA0) |  |  |  |  | -0.109 (inactive) | 0.173 (inactive) | 0.144 (inactive) | 0.162 (inactive) | -0.197 (inactive) | 0.147 (inactive)
37 | UBE3B (UniProt Q7Z3V4) | 0.005 (inactive) |  |  |  | -0.028 (inactive) | 0.128 (inactive) |  | -0.032 (inactive) |  | 0.122 (inactive)
